Laboratory results taken from PubChem BioAssay AID602244 (Sanford-Burnham Center for Chemical Genomics, 2012).
Among all 360,000 compounds or so, about 1,300 (0.36%) were called active. The sample holds actives, similar compounds and a random draw of the others, so the mix is not that of the screen. No stated cut-off is given here; in the data, active means inhibition above about 34% (passing the limit was not always enough); inactive means the rest.

Target: C-X-C chemokine receptor type 6 (Homo sapiens) (UniProt O00574)
Assay: blockade of CXCL16-induced CXCR6 beta-arrestin recruitment – cell-based, luminescence, CHO-K1 PathHunter, 1536-well, primary screen (AID 602244);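 further: antagonist mode with CXCL16 agonist at 10 nM final; 0% = 10 nM CXCL16 with DMSO and 100% = unstimulated wells without agonist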
Conditions: at 20 µM, stronger effect = higher value

Sequence of C-X-C chemokine receptor type 6 (Homo sapiens) (O00574 whole entry, looked up): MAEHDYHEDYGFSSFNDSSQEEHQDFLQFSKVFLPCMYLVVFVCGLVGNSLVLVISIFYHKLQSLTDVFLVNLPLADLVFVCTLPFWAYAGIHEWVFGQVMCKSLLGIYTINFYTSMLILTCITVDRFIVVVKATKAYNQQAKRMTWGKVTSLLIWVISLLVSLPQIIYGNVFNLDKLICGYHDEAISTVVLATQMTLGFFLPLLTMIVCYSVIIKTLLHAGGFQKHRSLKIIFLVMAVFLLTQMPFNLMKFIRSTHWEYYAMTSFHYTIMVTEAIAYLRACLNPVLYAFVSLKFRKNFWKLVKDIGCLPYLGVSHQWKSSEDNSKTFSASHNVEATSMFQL

inhibition, active:
CC(C)N=C1CCCC1C(=S)SSC(=S)C1CCCC1=NC(C)C (centres undefined) 78.9%, O=C1C=CC(=O)N1c1ccc(N2CCCCC2)cc1 74.7%, Cc1cccc(CS(=O)(=O)c2ncc(Cl)c(C(=O)Nc3ccc(F)cc3)n2)c1 57%, CC(C)OC(=O)CN1C(=O)C(=O)c2ccccc21 68%, CN(O)C(=S)c1ccccc1 73.3%, O=C(C1CC(=O)N(C2CCCCC2)C1)N1CCN(c2ccccc2)CC1 (centres undefined) 37%, COc1ccc2c(c1)c(=Cc1ccc(N(C)C)cc1)c1cc(-c3ccccc3)[n+](C)n12 39.6%, O=C1Nc2ccc(Br)cc2/C1=N/N=C/C1=C(N2CCOCC2)C(=C\c2ccccc2)/CC1 41.2%, CCN(CC)CCn1c(N)c(S(=O)(=O)c2ccccc2)c2nc3ccccc3nc21 45.9%, CCCCCCCCCCOC(=O)Cn1c(COc2cccc(OC)c2)[n+](C)c2ccccc21 47.7%, O=C(NC1=CC(=O)c2ccccc2C1=O)c1ccccc1 71.6%, C/C(=N\NC(=O)Cc1ccc(Cl)cc1)c1ccccn1 88.7%, O=C(Nc1ccccc1)c1nnsc1S(=O)(=O)c1ccc(Cl)cc1 96.4%, O=C(Nc1ccccc1Cl)/C(Cl)=C(\Cl)S(=O)c1ccccc1 (centres undefined) 93.1%, Cc1c(C(=O)NCCN(C)C)oc2ccc(S(=O)(=O)N3CCCC3)cc12 65.9%, COC(=O)/C=C\C(=O)Nc1cccc([N+](=O)[O-])c1 74.8%, CCCCNC(=S)N/N=C1\CCCCc2ccccc21 37.6%, COc1ccc(NC(=O)/C(Cl)=C(/Cl)S(=O)Cc2ccc(C)cc2)cn1 (centres undefined) 94.9%

inhibition, inactive:
CC(C)Cc1cc(C(=O)NCCc2ccccc2)no1 1.7%, Cc1cc(C)c(C)c(S(=O)(=O)N[C@@H](C)C(=O)OC(C)C(=O)NC(N)=O)c1C (some centres undefined) 7%, CC1CCN(CCCNC(=O)CN2C(=O)CSc3ccc(S(=O)(=O)N4CCCCC4)cc32)CC1 2%, O=C(CNC(=O)c1cccnc1)N/N=C/c1cc(Br)c(O)c(Br)c1 1.1%, CC(=O)Oc1ccc(Cn2c(C)c(C(=O)NCc3ccc(C#N)cc3)sc2=O)cc1 3.1%, CCOn1c(=O)c(=O)n(O)c2ccccc21 3.7%, Cc1cc(OCCOc2cccc3cccnc23)c(C)cc1Cl -1.8%, Cc1ccc(N=Cc2c(O)n(-c3nccs3)c(=O)c3ccccc23)c(C)c1 4.8%, CC(C)CCNC(=O)c1cccnc1Sc1ccccc1 -0.4%, COc1cc(NC(=O)Nc2ccc(C)cc2)cc([N+](=O)[O-])c1 2.8%, CC(Oc1cccc(Cl)c1)C(=O)Nc1ccc(S(=O)(=O)Nc2ncccn2)cc1 (centres undefined) -1.1%, COc1cc(NC(=O)C2CCN(c3cnccn3)CC2)cc(OC)c1 -10.3%, COc1ccc(CN2CCNC(=O)C2CC(=O)NCc2cn[nH]c2-c2ccccc2)c(F)c1 (centres undefined) -0.4%, CC(C)N1C(=O)C2C(C(=O)NC3CCCCC3)C3C=CC2(O3)C1C(=O)NC1CCCC1 (centres undefined) -4.9%, S=C(NCCC1=CCCCC1)Nc1ccccc1 -7%, COCCC(=O)N1CCC(Oc2ccc(C(=O)NCc3ccon3)cc2)CC1 6.3%, O=C1CC(c2cccc(F)c2)C2=C(CCCC2=O)N1 (centres undefined) -9.4%, CCOC(=O)C(=Cc1ccccc1)C(=O)c1ccccc1 24%, CC(=O)N1c2ccc(S(=O)(=O)N3CCCC(C(=O)Nc4cccc(F)c4)C3)cc2CC1C (centres undefined) -11.7%, CC(=NNC(=S)N1CCCCCC1)c1ccccn1 19.5%, CC(C)(C)S(=O)(=O)c1ccccc1-c1noc(-c2ccccc2)c1C(N)=O -0.6%, CCN(CC)CCN1C(=O)C2C(C(=O)Nc3ccc(Br)cc3)C3C=CC2(O3)C1C(=O)NC1CCCCC1 (centres undefined) 7.8%, CCn1cc(C(=O)N2CC=C(c3ccccc3)CC2)c(=O)c2ccc(C)nc21 -18.1%, O=C1c2ccccc2NC(c2ccccc2O)N1NS(=O)(=O)c1ccccc1 (centres undefined) -0.7%, Cc1cc(F)ccc1NC(=S)NCCc1ccccc1 -0.7%, Cc1ccc(NC(=O)CCC(=O)N/N=C/c2ccco2)c(C)c1 -4%, COc1ccc(NC(=O)c2oc3ccc(S(=O)(=O)N4CCOCC4)cc3c2C)cc1 -0.9%, CC(C)c1c(O)nc(SCCOc2ccc(Cl)cc2)[nH]c1=O 7.1%, Cc1ccc(-c2nn(-c3ccc(F)cc3)cc2C(=O)NCC(c2cccs2)N2CCOCC2)cc1 (centres undefined) 15.5%, CCc1nc2c(OCCOc3ccccc3)cccn2c1N(C)C(=O)c1ccccc1F 4.8%, COCCNc1nc(-c2ccccc2)nc2c1oc1ccccc12 -2.7%, CCc1nn(-c2cc(Oc3cccc4ccccc34)nc(-c3ccccc3)n2)c(N)c1C#N 0.4%, CCN(CC)C(=O)CC1(c2ccccc2OC)CCOC(C(C)C)C1 (centres undefined) 6.3%, Cc1cccc(NC(=O)C2CCN(S(=O)(=O)c3cccc4cccnc34)CC2)c1 9.3%, O=C(C1CC(=O)N(c2ccc(F)cc2)C1)N1CCN(c2ccccc2)CC1 (centres undefined) 7%, O=C(COC(=O)c1cccc(Br)c1)Nc1cccc2c1C(=O)c1ccccc1C2=O -9.2%, COC(=O)C1=C(C(=O)OC)[C@@H]2N(C)c3ccccc3[C@@]23C[C@@H](C(=O)OC)N(C(C)=O)C3=N1 0.7%, CC(=O)N1CCc2c(sc(NC(=O)CCS(=O)(=O)c3ccc(C)cc3)c2C(N)=O)C1 8.6%, CN(C)S(=O)(=O)c1ccc(Cl)c(NC(=O)COC(=O)CC(NC(N)=O)c2ccc(Cl)cc2)c1 (centres undefined) -0.2%, CCc1ccccc1N(CC(=O)N1CCN(c2ccccc2F)CC1)S(C)(=O)=O 1.2%, CCO[C@H]1OC(C(=O)N2CCN(Cc3ccccc3)CC2)=C[C@@H](c2cn(C(C)=O)c3ccccc23)[C@@H]1CCCO -0.6%, CSCCC(NC(=O)COc1ccccc1)C(=O)OCCOc1ccc(Br)cc1 (centres undefined) 2.8%, Cc1noc(C)c1C(=O)N(CC(=O)NC1CCCC1)Cc1ccccc1F -0.5%, O=C(NCc1ccccc1)C1=C[C@@H](C2CCCCC2)C[C@@H](OCc2ccc(CO)cc2)O1 6.4%, CCCCS(=O)c1snnc1C (centres undefined) -4.7%, CCCc1cc(=O)oc2c(C)c(OC(C)C(=O)NCC(O)c3ccccc3)ccc12 (centres undefined) 2.9%, NC(=O)c1ccc(N2CCCC2)nc1 1%, O=[N+]([O-])c1ccccc1N/N=C1\CCc2ccccc21 2.8%, O=C(CNc1ccccc1N1CCCC1=O)Nc1cc(Cl)ccc1-n1cncn1 -1%, O=C(C1CC(=O)N(C2CCCC2)C1)N1CCN(c2cccc(C(F)(F)F)c2)CC1 (centres undefined) -1.4%, COc1ccc(C(C)(NC(C)=O)c2nc(-c3ccc(S(C)(=O)=O)cc3)cs2)cc1 (centres undefined) 1.5%, COc1cccc(NC(=O)Cn2c3ccc(F)cc3c3nc4n(c(=O)c32)CCS4)c1 4.8%, CCN(CC)Cc1csc2ccc(Br)cc12 5.6%, Cc1ccc(/C=N/NC(=O)C(NC(=O)c2ccccc2)c2n[nH]c(=O)c3ccccc23)cc1 (centres undefined) -2.3%, CCOC(=O)C1CCN(C(=O)c2oc3ccc(S(=O)(=O)N4CCCCCC4)cc3c2C)CC1 -3.5%, O=C(CCS(=O)(=O)c1ccccc1)Nc1nc2c(s1)CCCC2 -0.7%, COc1ccc(CNC(=O)[C@@H]2CC=C[C@@H]3CCN(C4CC4)C(=O)[C@@H]32)cc1 -0.1%, CC1CN(c2cc(=O)n(-c3cccc(Br)c3)c(=O)[nH]2)CC(C)O1 (centres undefined) -4.7%, Cc1ccc(CCNC(=O)C2CCN(S(=O)(=O)N3CCCC3)CC2)cc1 0.7%, CC(=O)c1ccc(S(=O)(=O)N(C)CCCC(=O)N(C)Cc2ccccc2F)cc1 0.4%, O=C(NCCc1ccccc1)c1ccc(NC2=NC3CS(=O)(=O)CC3S2)cc1 (centres undefined) 0%, CSCCC(NS(=O)(=O)c1ccc(C)cc1)C(=O)NCCc1c[nH]c2ccccc12 (centres undefined) -6%, CN1CCC(N(C)S(=O)(=O)c2ccc(NC(=O)c3cccc(C#N)c3)cc2)CC1 -0.9%, O=C(Cn1ncc2c3ccccc3n(Cc3ccccc3)c2c1=O)NCCCN1CCOCC1 8.7%, O=C1CCCN1C(=O)COc1ccc([N+](=O)[O-])cc1 -0.7%, O=C(NCCCc1ccccc1)c1cc(COc2c(F)cccc2F)on1 7.9%, COc1ccc(C[C@H]2CN3C(=NC[C@H]3C)N2CCNC(=O)CCC2CCCCC2)cc1 5.3%, CCCCN(CCCC)C(=O)CCS(=O)(=O)c1ccc2c(c1)n(C)c(=O)c(=O)n2C -7.5%, Cc1ccc([C@H]2N[C@]3(CCCN(Cc4ccccc4)C3=O)[C@H]3C(=O)N(Cc4ccccc4)C(=O)[C@@H]23)cc1 3.3%, COc1ccc(CCNC(=O)CSc2nc(-c3ccc(OC)c(OC)c3)ccc2C#N)cc1 7.6%, Cc1noc(C)c1CSCC(=O)N(CCC(C)C)c1c(N)n(Cc2ccccc2)c(=O)[nH]c1=O 2.5%
